The values below come from PubChem BioAssay (NCATS).

Where “and” joins values, the source holds several entries; their conditions need not be identical. Identical values can stand only once. A number with no mark means an inactive call. Inconclusive results are not listed. Calls of active or inactive are those of the source. Unless noted, calls follow the shape of the dose curve; as a rule, active = well fitted curve in the direction sought with a large enough effect; inconclusive = small, poorly fitted or top-dose-only effect, or another doubt; inactive = no such curve, though single readings can be large; an effect the other way counts as inactive or inconclusive.

The nature of assay [1]: Cell Viability - HepG2 (AID 433; calls by dose curve;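 also: potency is read from the fitted curve at half-maximal effect; cells exposed to compound for 40 hours; potency for ATP loss meaning cytotoxicity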). The note with it: qHTS. Put shortly: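 ATP luminescence (CellTiter-Glo) after 40 h compound exposure, 37 °C, HepG2, 1500 cells/well, complete medium. Normalized: DMSO = basal, 100 uM tamoxifen = 100% inhibition. AC50 via standard Hill equation.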
Assay [2] in a line: Cell Viability - N2a (AID 540).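 Also: plate controls were DMSO alone for no effect and tamoxifen control for full effect; nearly all actives have a fitted effect of over 45% in size.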 The note with it: N2a mouse neuroblastoma cell viability; activity change, negative = cytotoxicity: at 92.2 µM (top of the series). Put shortly: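 CellTiter-Glo ATP luminescence, read 20 min after reagent at room temperature, reported viability following 40 h compound treatment at 37 °C. N2a mouse neuroblastoma cells seeded 1500/well; Hill equation gave AC50.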

Assay [3] in a line: Cellular Toxicity (caspase-3) Jurkat (AID 655).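 Also: cells exposed to compound for 16 h at 37 °C before reading.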 The note with it: Jurkat caspase-3 activation, luminescence; caspase-3 activation: at 92.2 µM (top of the series), DMSO = 0%, tamoxifen = 100%. Put shortly: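 Luminescent caspase-3/7 readout (aminoluciferin substrate cleavage) in human T-cell leukemia Jurkat cells after 16 hr compound exposure. Concentration-response normalized to DMSO and 100 uM tamoxifen; AC50 by standard Hill equation.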

The nature of assay [4]: Cellular Toxicity (caspase-3) BJ (AID 658). The note with it: BJ fibroblasts, luminescence, normalized: DMSO 0%, staurosporine 100%; series mostly up to 91.7 µM. Put shortly: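 qHTS, BJ fibroblasts, 1000 cells/well; 5 hr preincubation, 16 hr compound, 37 °C; Caspase-Glo 3/7 reagent, 1 hr RT; luminescence. DMSO = 0%, 10 uM staurosporine = 100%. Hill-equation AC50.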
The nature of assay [5]: MultiTox-Fluor Cytotoxicity Assay - LYMP1-002 - Live Cells (AID 955). Also: % is scaled to controls: 0 for no effect and ±100 for the full control effect. The note with it: LYMP1-002 lymphoblastoid live-cell protease fluorescence viability; series mostly up to 46.1 µM. Put shortly:
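After 16 h compound exposure at 37 C, live LYMP1-002 lymphoblastoid cells (2500/well) were quantified by cleavage of cell-permeant GF-AFC substrate, read at 405/510 nm after 60 min. Concentration-response fitted with Hill equation for AC50.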

Assay [6] can be described thus: Cell Viability - LYMP2-004 (AID 966).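 Also: plate controls were DMSO only for no effect and tetraoctylammonium bromide control for full effect; nearly all actives have a fitted effect of over 65% in size.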 The note with it: LYMP2-004 lymphoblastoid cell viability, qHTS; series mostly up to 92.2 µM. Put shortly: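 AC50 values come from Hill modelling of concentration-dependent loss of intracellular ATP, measured by CellTiter-Glo luminescence. Human LYMP2-004 lymphoblastoid cells (2500/well) were exposed to compound for 24 h at 37 C.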

Assay [7] is described as follows: Cell Viability - LYMP2-011 (AID 969).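 Also: 0% = DMSO only and full inhibition = 92 µM tetraoctylammonium bromide; nearly all actives have a fitted effect of over 60% in size.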 The note with it: LYMP2-011 lymphoblastoid cells viability; series mostly up to 92.2 µM. Put shortly:
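Cytotoxicity qHTS with ATP content as read-out: lymphoblastoid cells (2500/well) exposed to compound for 24 h at 37 C, then luciferase luminescence measured. Concentration-response data fitted with the standard Hill equation to give AC50.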

Assay [8] in a line: Cell Viability - LYMP2-023 (AID 975).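 Also: cellular ATP measured by luciferase luminescence as viability proxy; plate controls were DMSO only for no effect and 92 µM tetraoctylammonium bromide control for full effect; nearly all actives have a fitted effect of over 55% in size.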 The note with it: LYMP2-023 lymphoblastoid cell viability; series mostly up to 92.2 µM. Put shortly: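 Intracellular ATP, read by CellTiter-Glo luminescence, reports viability after 24 hr compound exposure at 37 C. 2500 lymphoblastoid cells/well (LYMP2-023) seeded 5 hr beforehand; Hill fits give AC50; positive control tetraoctylammonium bromide.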

Assay [9] in a line: Cell Viability - LYMP2-025 (AID 976).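 Also: plate controls were DMSO only for no effect and tetraoctylammonium bromide control for full effect.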 The note with it: LYMP2-025 lymphoblastoid cell viability; series mostly up to 92.2 µM. Put shortly:
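Cytotoxicity read as loss of intracellular ATP (luciferase luminescence) after 24 h compound treatment at 37 C. Uses LYMP2-025 lymphoblastoid cells in 1536-well format; Hill-equation modelling gives AC50; tetraoctylammonium bromide as positive control.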

Assay [10] in a line: Cell Viability - LYMP2-002 (AID 977).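 Also: plate controls were DMSO only for no effect and 92 µM tetraoctylammonium bromide for full effect.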 The note with it: LYMP2-002 lymphoblastoid cell viability, qHTS; series mostly up to 92.2 µM. Put shortly:
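Human lymphoblastoid cells, 2500/well, complete medium; 5 h 37 C settle; compound 24 h 37 C; CellTiter-Glo, 30 min RT; luminescence. Decrease in ATP = cytotoxicity; AC50 via Hill equation.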

Assay [11] is described as follows: Cell Viability - LYMP2-012 (AID 982).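 Also: cellular ATP by luciferase luminescence where a drop means cytotoxicity; cells exposed to compound for one day before reading; 0% = DMSO only and full loss = 92 µM tetraoctylammonium bromide; nearly all actives have a fitted effect of over 55% in size.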 The note with it: LYMP2-012 lymphoblastoid cell viability qHTS; series mostly up to 92.2 µM.
Assay [12] in a line: Cell Viability - LYMP2-014 (AID 983).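 Also: plate controls were DMSO only for no effect and 92 µM tetraoctylammonium bromide for full effect; nearly all actives have a fitted effect of over 50% in size.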 The note with it: LYMP2-014 lymphoblastoid cells, viability qHTS; series mostly up to 92.2 µM. Put shortly:
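Intracellular ATP loss, read by luciferase luminescence, measures acute cytotoxicity after 24 h compound exposure of lymphoblastoid LYMP2-014 cells (2500/well, 37 C). Concentration-response data fitted to the Hill equation for AC50.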

The nature of assay [13]: Cell Viability - LYMP2-016 (AID 984). Also: % is scaled to controls: 0 for no effect and ±100 for the full control effect; nearly all actives have a fitted effect of over 55% in size. The note with it: LYMP2-016 lymphoblastoid cell viability, qHTS; series mostly up to 92.2 µM. Put shortly:
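qHTS, 1536-well: 2500 LYMP2-016 cells/well, 5 hr 37 C, compound added, 24 hr 37 C, CellTiter-Glo 30 min RT, luminescence. Tetraoctylammonium bromide positive control. AC50 via Hill fit.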

A short description of assay [14]: Cell Viability - LYMP2-020 (AID 986).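 Also: plate controls were DMSO only for no effect and tetraoctylammonium bromide at 92 µM for full effect; nearly all actives have a fitted effect of over 55% in size.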 The note with it: series mostly up to 92.2 µM. Put shortly: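 Cytotoxicity in qHTS format: luminescent ATP readout from CellTiter-Glo after 24 h compound exposure at 37 C in complete medium. LYMP2-020 lymphoblastoid cells were seeded at 2500/well; concentration-response data fitted to the Hill equation for AC50.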
In assay [15] the target is Retinoic acid receptor RXR-alpha (Homo sapiens) (UniProt P19793). Briefly: qHTS assay for small molecule antagonists of retinoid X receptor alpha signaling (AID 588546; active = well fitted inhibition curve with a large enough effect in the signal ratio, with a control signal flat, not every such curve was filed as active; the % refers to the signal ratio; also: % is scaled to controls: 0 for no effect and ±100 for the full control effect). The note with it: HEK293T RXRa-UAS-bla, beta-lactamase ratio, antagonist mode. Put shortly: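 Beta-lactamase reporter inhibition, read as CCF4 fluorescence ratio (ex 405, em 460/530 nm) after 2 h at RT. HEK293T UAS-bla cells, 2500/well, were stimulated with 9-cis-RA at 500 or 100 nM final alongside test compound for 18 h at 37 C.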
Retinoic acid receptor RXR-alpha (Homo sapiens), sequence (P19793 whole entry, looked up): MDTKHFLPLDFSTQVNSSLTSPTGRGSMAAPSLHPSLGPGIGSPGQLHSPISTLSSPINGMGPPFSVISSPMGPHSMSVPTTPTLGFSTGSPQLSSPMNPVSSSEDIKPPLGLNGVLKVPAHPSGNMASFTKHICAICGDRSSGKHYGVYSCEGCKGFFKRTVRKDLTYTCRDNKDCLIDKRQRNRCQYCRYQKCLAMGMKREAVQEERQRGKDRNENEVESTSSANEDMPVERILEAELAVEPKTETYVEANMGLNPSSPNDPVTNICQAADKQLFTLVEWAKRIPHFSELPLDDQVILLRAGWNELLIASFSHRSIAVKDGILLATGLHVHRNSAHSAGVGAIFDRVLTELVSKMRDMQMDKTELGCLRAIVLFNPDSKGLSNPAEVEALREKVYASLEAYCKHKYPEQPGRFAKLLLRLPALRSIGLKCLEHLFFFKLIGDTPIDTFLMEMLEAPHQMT

Assay [16] in a line: Cell Viability - LYMP2-022 (AID 987). The note with it: LYMP2-022 lymphoblastoid cell viability; series mostly up to 92.2 µM. Put shortly:
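Cytotoxicity read as decreased cellular ATP (CellTiter-Glo luminescence, 30 min room temperature) after 24 hours compound exposure of 2500 lymphoblastoid LYMP2-022 cells/well at 37 C. Concentration-response data fitted with standard Hill equation for AC50.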

Assay [17] concerns the target Vitamin D3 receptor (Homo sapiens) (UniProt P11473). Kind of assay: qHTS assay for small molecule agonists of vitamin D receptor signaling (AID 588543; calls by dose curve;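 also: 0% = DMSO basal and 100% = reference agonist control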). The note with it: HEK293T VDR-UAS-bla, beta-lactamase ratio, 16 h; series mostly up to 76.8 µM. Put shortly: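 β-lactamase reporter, VDR-UAS-bla HEK293T, agonist mode. Cells plated 5 h at 37 °C, compound titration 16 h at 37 °C, CCF4 dye 2 h RT, ratio 460/530 nm. Hill fit → EC50, efficacy vs 50 nM 1α,25-(OH)2D3.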

Assay [18] addresses Voltage-gated inwardly rectifying potassium channel KCNH2 (Homo sapiens) (UniProt Q12809). Kind of assay: qHTS Assay for Small Molecule Inhibitors of the Human hERG Channel Activity (AID 588834).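 Also: top concentration of the series differs between compounds; % is scaled to controls: 0 for no effect and ±100 for the full control effect; lower thallium flux fluorescence means stronger hERG block; nearly all actives have a fitted effect of over 50% in size.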 The note with it: U2OS BacMam hERG, FluxOR thallium flux fluorescence; series mostly up to 92.2 µM. Put shortly:
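Thallium-flux (FluxOR) read-out on FDSS: fluorescence read 10 s before and 2 min after stimulation buffer. hERG-BacMam-transduced U2OS cells, compound exposure about 10 min. AC50 by standard Hill equation.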

A short description of assay [19]: qHTS assay for cell viability of HEK293 cells (AID 743288). Also: % is scaled to controls: 0 for no effect and ±100 for the full control effect; nearly all actives have a fitted effect of over 50% in size. The note with it: ATP luminescence (CellTiter-Glo), 18 h, active compounds read low. Put shortly:
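ATP luminescence (CellTiter-Glo) reports metabolically competent cell number after parental HEK293 cells, 2,000/well, were treated with DMSO-dissolved compounds for 18 h at 37 C; reagent incubation 30 min, room temperature.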

A short description of assay [20]: qHTS assay for small molecule activators of the p53 signaling pathway (AID 651743; active = well fitted activation curve with a large enough effect in the signal ratio, not every such curve was filed as active; the % refers to the signal ratio; also: potency is read from the fitted curve at half-maximal effect; as to activation: % of control where 0% means no effect). The note with it: HCT-116 p53RE-bla, beta-lactamase FRET ratio, 16 h; activation: active compounds read high. Put shortly:
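Following 16 hours of compound exposure at 37 C, HCT-116 cells bearing the p53RE-bla reporter were loaded with LiveBLAzer B/G FRET substrate for 2 hours at room temperature and fluorescence intensity was recorded.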

Voltage-gated inwardly rectifying potassium channel KCNH2 (Homo sapiens), sequence (Q12809 whole entry, looked up): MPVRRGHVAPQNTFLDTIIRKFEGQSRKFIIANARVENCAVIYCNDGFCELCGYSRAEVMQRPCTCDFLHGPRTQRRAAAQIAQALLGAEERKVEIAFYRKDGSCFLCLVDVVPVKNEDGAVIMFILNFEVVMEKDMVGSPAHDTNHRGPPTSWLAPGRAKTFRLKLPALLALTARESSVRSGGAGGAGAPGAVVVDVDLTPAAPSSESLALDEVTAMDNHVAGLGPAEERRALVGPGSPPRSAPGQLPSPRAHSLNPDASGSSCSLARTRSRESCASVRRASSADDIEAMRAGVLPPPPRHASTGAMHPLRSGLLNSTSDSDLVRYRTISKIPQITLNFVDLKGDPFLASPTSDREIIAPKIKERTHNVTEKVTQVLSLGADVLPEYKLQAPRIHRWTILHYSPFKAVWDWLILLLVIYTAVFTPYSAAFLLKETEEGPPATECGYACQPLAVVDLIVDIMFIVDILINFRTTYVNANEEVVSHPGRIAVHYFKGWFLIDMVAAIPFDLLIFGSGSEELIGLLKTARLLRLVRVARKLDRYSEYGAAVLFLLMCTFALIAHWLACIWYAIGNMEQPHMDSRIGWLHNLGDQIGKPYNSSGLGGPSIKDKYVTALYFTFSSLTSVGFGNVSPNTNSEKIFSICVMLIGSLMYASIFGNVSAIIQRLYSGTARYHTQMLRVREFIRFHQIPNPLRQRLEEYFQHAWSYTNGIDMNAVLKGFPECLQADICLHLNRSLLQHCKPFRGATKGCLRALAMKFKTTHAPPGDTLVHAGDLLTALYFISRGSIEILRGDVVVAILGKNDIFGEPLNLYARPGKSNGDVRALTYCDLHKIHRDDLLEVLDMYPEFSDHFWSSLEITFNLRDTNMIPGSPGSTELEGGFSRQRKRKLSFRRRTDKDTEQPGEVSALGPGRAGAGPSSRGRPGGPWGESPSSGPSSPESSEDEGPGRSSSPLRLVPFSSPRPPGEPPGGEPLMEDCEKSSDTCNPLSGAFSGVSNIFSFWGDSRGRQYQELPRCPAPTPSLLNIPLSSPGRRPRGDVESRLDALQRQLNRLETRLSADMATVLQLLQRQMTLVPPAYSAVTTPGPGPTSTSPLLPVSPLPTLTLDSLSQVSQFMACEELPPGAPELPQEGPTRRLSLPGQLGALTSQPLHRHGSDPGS
Vitamin D3 receptor (Homo sapiens), sequence (P11473 whole entry, looked up): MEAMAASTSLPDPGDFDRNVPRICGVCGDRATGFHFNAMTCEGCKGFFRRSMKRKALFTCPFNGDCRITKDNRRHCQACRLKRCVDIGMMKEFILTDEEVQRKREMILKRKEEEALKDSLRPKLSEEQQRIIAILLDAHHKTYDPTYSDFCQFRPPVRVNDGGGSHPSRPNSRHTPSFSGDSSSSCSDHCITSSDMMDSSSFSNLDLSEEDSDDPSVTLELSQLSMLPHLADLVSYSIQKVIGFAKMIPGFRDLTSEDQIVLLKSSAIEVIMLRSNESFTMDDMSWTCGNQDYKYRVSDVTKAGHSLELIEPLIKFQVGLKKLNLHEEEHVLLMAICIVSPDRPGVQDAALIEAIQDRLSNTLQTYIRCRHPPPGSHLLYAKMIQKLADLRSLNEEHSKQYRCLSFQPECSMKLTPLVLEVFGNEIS

Consider `O=[N+]([O-])c1cccc2c([N+](=O)[O-])cccc12`, for which the Potency in assay [1] was over 92 µM. In addition, the Potency result in assay [2], in assay [6], in [7], in assay [8], in [9] and in assay [10] was “inactive” throughout. In addition, the Potency result in assay [11], in [12], in [13] and in assay [14] was “inactive” throughout. The caspase-3 activation in assay [3] is 0.295%. The compound was called inactive in assay [4] and in assay [5]. Also, the max response in assay [15] was 7.28%.
With `O=C(O)CCl`, the Potency in [1] was over 92 µM. Further, the Potency result in assay [2], in assay [6], in assay [7], in assay [9], in assay [10] and in assay [11] was “inactive” throughout. Besides, the Potency result in [12], in assay [16] and in [18] was “inactive” throughout. In addition, the compound was classed as inactive in assay [4] and in [17]. The max response is -2.41% in assay [15] and -4.45% in assay [19].
Regarding `Nc1ccc([N+](=O)[O-])cc1[N+](=O)[O-]`, the Potency in assay [1] was over 92 µM. Further, the caspase-3 activation in assay [3] was 1.67%. Also, the compound was classed as inactive in [4], in assay [5] and in assay [17]. Besides, the Potency result in assay [6], in assay [7], in [8], in [9], in assay [10] and in assay [12] was “inactive” in each case. For the same compound, the Potency entry in assay [13], in assay [14], in assay [16] and in assay [18] was “inactive” in each case. In [19], the max response was 2.24%.
With `CC(C)(Cl)Cl`, the Potency in assay [1] was over 92 µM. Besides, the caspase-3 activation in assay [3] is -0.572%. The compound was called inactive in assay [4], in [5] and in [17]. The Potency entry in [6], in assay [7], in assay [9], in [10], in assay [12] and in assay [13] was “inactive” in each case. Moreover, the Potency result in assay [14] and in assay [18] was “inactive” in each case. In addition, the max response in assay [15] was 3.57%; in [19] it was 1.9%. In addition, the activation in assay [20] is -1.59%.
For the compound `CCCCNC(=O)n1c(NC(=O)OC)nc2ccccc21`, the Potency in assay [1] was over 92 µM; in [20], 14.1 µM (active). For the same compound, the Potency result in assay [2], in assay [6], in assay [7], in [8], in assay [9] and in assay [10] was “inactive” each time. Further, the Potency result in assay [11], in [12], in assay [13] and in assay [18] was “inactive” in each case. Further, the caspase-3 activation in assay [3] was 7.08%. Moreover, the outcome in assay [4] and in assay [17] was inactive. The max response in assay [15] is -15.6%; in [19], -16.4% and -17.6%.
For `Nc1ccc(-c2ccc(N)cc2)cc1`, the Potency in assay [1] was over 92 µM. For the same compound, the Potency result in [2], in assay [6], in assay [9], in assay [10], in [11] and in assay [12] was “inactive” in each case. The Potency result in assay [13], in assay [14], in assay [16] and in assay [18] was “inactive” throughout. For the same compound, the compound was called inactive in assay [4], in assay [5] and in assay [17]. In addition, the max response in assay [15] is 0.312%; in [19], 2.98%. Also, the activation in assay [20] was -1.06%.
Consider `CCCCOC(=O)c1ccccc1N`, for which the Potency in assay [1] was over 92 µM. In addition, the Potency entry in assay [2], in assay [6], in [7], in [8], in assay [9] and in [10] was “inactive” each time. For the same compound, the Potency entry in assay [11], in assay [12], in assay [13] and in assay [18] was “inactive” in each case. In addition, the caspase-3 activation in [3] is 1.19%. The compound was classed as inactive in assay [4], in assay [5] and in assay [17]. Besides, the max response is 6.01% in [15] and -7.97% in assay [19].
